# Source: article PMC7862700, “An all-to-all approach to the identification of sequence-specific readers for epigenetic DNA modifications on cytosine”
# Columns and labels:
# Assay in all cases: DAPPL (digital affinity profiling via proximity ligation, sequencing); 10 mM Tris-HCl pH 7.5, 50 mM NaCl, 1 mM DTT, 4% glycerol, room temperature, 30 min; GST-TFs on glutathione beads, 16-mer random dsDNA library, 0.1% formaldehyde crosslink after washing; high values mean tight binding
# [1] = target: T1, FLI1 (Homo sapiens, UniProt Q01543 1-452); conditions: protein: recombinant; tags: N-terminal GST; dsDNA, one strand shown
# T1 sequence: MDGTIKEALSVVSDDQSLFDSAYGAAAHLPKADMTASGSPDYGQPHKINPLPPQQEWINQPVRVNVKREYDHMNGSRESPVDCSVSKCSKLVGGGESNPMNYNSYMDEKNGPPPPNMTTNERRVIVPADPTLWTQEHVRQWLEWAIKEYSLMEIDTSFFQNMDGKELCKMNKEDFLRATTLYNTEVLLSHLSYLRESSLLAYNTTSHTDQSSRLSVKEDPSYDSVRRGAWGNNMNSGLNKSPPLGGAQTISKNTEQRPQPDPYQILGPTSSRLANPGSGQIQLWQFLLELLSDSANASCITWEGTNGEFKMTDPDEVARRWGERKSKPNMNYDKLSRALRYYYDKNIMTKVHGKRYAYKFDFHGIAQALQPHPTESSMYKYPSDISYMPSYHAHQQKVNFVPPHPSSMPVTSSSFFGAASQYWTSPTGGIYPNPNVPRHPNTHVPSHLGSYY
# In short: (§1)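 Binding signal is given per hexamer as its read frequency for a factor divided by its frequency in the tag-only sample. GST-fused human transcription factors were expressed in yeast, captured on glutathione beads, barcoded with DNA and pooled with that sample, then incubated with 200 nmole of a 16-mer random double-stranded DNA library in Tris/NaCl/DTT/glycerol buffer for 30 min at room temperature. The pools were then washed, crosslinked, proximity-ligated, amplified by PCR and sequenced on an Illumina NextSeq500.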
# [2] = target: T2, ELK1 (Homo sapiens, UniProt P19419 1-428); conditions: protein: recombinant; tags: N-terminal GST; dsDNA, one strand shown
# T2 sequence: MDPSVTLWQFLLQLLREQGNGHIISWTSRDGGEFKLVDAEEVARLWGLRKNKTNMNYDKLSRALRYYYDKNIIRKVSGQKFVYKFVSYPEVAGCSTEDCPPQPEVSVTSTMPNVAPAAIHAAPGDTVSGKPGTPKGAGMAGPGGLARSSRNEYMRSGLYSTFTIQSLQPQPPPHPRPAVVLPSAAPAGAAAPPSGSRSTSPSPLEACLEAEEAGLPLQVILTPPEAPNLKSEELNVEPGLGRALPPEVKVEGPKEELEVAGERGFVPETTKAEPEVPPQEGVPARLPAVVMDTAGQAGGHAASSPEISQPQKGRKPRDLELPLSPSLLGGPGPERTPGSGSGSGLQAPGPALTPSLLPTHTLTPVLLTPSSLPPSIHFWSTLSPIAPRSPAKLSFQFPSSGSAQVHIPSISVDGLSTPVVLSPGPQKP
# In short: as §1
# [3] = target: T3, GABPA (Homo sapiens, UniProt Q06546 1-454); conditions: protein: recombinant; tags: N-terminal GST; dsDNA, one strand shown
# T3 sequence: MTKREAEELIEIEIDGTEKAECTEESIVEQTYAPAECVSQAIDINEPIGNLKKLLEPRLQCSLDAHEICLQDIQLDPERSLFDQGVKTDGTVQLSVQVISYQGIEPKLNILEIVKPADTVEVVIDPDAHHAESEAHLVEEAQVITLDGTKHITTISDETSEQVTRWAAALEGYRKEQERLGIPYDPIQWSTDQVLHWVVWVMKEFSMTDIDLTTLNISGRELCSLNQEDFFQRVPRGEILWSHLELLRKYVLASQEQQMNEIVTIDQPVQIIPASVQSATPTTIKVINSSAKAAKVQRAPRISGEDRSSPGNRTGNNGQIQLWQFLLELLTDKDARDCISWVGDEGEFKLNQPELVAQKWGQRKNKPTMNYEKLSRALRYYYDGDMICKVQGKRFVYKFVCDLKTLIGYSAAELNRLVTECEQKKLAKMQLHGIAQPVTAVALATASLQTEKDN
# In short: as §1
# [4] = target: T4, ERG (Homo sapiens, UniProt P11308 1-479); conditions: protein: recombinant; tags: N-terminal GST; dsDNA, one strand shown
# T4 sequence: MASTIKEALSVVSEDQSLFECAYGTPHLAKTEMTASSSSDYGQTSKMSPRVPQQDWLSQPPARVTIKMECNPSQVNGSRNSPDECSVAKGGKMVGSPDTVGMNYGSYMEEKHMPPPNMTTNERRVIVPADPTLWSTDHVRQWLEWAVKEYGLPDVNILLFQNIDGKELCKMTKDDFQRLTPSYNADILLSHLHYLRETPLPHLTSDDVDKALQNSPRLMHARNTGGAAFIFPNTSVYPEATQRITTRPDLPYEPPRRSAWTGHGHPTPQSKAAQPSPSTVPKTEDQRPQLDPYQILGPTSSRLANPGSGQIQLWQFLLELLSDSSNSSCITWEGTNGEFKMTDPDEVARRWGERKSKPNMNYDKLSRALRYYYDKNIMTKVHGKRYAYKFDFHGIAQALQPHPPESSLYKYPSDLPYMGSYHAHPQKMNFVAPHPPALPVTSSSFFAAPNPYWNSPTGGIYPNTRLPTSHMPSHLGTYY
# In short: as §1
# [5] = target: ELF1 (Homo sapiens, UniProt P32519 1-619); conditions: protein: recombinant; tags: N-terminal GST; dsDNA, one strand shown
# Chain of ELF1 (P32519 whole entry): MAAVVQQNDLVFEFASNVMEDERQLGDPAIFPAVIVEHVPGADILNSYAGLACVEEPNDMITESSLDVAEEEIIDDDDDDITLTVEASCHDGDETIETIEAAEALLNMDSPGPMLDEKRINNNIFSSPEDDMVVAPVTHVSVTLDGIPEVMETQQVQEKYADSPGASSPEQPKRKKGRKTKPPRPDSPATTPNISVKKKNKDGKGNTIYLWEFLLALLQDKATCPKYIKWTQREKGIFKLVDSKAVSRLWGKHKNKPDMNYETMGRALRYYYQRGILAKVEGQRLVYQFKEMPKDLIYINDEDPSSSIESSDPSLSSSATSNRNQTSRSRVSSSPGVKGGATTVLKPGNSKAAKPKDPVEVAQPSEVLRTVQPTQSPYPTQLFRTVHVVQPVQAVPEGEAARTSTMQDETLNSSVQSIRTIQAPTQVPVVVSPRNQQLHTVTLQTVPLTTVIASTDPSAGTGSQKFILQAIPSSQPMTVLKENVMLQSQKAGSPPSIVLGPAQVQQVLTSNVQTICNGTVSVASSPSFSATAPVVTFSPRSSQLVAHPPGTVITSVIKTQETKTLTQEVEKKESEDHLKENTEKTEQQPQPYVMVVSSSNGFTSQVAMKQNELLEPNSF
# In short: as §1
# [6] = target: T5, EHF (Homo sapiens, UniProt Q9NZC4 1-300); conditions: protein: recombinant; tags: N-terminal GST; dsDNA, one strand shown
# T5 sequence: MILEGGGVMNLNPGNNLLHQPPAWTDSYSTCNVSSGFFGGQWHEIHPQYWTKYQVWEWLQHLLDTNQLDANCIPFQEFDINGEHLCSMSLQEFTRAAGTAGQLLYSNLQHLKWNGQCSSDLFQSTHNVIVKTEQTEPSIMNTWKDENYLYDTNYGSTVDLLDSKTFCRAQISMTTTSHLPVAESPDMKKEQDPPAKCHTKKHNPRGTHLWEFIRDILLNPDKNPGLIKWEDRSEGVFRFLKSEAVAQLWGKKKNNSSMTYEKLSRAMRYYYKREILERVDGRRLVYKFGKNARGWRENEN
# In short: as §1
# [7] = target: SPI1 (Homo sapiens, UniProt P17947 1-270); conditions: protein: recombinant; tags: N-terminal GST; dsDNA, one strand shown
# In short: as §1
# [8] = target: SPIB (Homo sapiens, UniProt Q01892 1-262); conditions: protein: recombinant; tags: N-terminal GST; dsDNA, one strand shown
# Chain of SPIB (Q01892 whole entry): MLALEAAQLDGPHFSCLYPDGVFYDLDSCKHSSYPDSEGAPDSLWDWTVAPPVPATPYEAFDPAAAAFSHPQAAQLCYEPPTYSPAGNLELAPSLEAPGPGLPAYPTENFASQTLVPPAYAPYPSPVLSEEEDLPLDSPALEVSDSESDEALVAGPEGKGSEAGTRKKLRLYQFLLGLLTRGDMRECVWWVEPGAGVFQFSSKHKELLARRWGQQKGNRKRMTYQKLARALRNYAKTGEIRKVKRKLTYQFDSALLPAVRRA
# In short: as §1
# [9] = target: T6, ELK3 (Homo sapiens, UniProt P41970 1-407); conditions: protein: recombinant; tags: N-terminal GST; dsDNA, one strand shown
# T6 sequence: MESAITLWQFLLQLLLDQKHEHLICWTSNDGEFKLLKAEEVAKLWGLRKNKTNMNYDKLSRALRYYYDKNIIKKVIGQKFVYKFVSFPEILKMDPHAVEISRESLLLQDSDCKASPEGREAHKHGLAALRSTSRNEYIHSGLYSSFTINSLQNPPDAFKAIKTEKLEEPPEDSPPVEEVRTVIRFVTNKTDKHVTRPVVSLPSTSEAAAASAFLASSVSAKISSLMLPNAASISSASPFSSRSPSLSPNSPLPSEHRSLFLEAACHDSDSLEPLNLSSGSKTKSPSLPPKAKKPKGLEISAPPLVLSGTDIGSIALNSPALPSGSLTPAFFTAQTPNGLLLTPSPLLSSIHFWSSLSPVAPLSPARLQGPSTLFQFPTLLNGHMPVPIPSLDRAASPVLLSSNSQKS
# In short: as §1
# [10] = target: T7, FEV (Homo sapiens, UniProt Q99581 1-238); conditions: protein: recombinant; tags: N-terminal GST; dsDNA, one strand shown
# T7 sequence: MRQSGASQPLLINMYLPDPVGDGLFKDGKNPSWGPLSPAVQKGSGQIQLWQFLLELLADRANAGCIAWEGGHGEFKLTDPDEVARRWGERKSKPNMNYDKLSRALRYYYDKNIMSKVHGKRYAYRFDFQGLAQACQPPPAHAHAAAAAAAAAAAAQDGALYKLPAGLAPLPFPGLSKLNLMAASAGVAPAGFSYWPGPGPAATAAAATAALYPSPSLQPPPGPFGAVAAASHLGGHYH
# In short: as §1
# [11] = target: ETV5 (Homo sapiens, UniProt P41161 1-510); conditions: protein: recombinant; tags: N-terminal GST; dsDNA, one strand shown
# Chain of ETV5 (P41161 whole entry): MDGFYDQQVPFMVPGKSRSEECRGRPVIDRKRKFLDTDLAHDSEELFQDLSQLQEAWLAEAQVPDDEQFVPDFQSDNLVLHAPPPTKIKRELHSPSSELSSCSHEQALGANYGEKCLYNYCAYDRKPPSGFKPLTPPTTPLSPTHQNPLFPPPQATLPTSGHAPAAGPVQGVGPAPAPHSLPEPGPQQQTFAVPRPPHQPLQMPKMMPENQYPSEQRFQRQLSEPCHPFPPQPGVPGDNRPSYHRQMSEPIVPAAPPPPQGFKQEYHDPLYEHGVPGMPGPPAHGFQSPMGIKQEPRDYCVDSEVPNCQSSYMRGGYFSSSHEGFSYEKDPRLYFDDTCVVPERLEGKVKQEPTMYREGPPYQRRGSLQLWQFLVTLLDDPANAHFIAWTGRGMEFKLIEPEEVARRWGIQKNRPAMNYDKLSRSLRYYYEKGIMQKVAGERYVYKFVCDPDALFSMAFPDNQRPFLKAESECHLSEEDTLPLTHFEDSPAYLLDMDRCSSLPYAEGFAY
# In short: as §1
# [12] = target: HSF1 (Homo sapiens, UniProt Q00613 1-529); conditions: protein: recombinant; tags: N-terminal GST; chain copies: 3; dsDNA, one strand shown
# Chain of HSF1 (Q00613 whole entry): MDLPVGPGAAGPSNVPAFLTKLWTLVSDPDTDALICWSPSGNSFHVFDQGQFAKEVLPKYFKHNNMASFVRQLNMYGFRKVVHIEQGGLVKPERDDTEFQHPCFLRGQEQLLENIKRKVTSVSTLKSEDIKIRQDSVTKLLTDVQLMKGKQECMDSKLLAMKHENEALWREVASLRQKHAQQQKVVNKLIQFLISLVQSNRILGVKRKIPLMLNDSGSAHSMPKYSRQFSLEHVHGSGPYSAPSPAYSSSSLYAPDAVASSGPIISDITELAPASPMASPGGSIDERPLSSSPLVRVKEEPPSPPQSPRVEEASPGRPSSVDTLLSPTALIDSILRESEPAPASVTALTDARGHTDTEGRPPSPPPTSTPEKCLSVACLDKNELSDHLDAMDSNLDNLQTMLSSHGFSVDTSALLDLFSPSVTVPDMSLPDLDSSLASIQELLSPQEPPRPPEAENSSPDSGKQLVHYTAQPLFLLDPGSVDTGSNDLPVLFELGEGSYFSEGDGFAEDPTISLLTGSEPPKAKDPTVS
# In short: as §1
# [13] = target: T8, SPIC (Homo sapiens, UniProt Q8N5J4 1-248); conditions: protein: recombinant; tags: N-terminal GST; dsDNA, one strand shown
# T8 sequence: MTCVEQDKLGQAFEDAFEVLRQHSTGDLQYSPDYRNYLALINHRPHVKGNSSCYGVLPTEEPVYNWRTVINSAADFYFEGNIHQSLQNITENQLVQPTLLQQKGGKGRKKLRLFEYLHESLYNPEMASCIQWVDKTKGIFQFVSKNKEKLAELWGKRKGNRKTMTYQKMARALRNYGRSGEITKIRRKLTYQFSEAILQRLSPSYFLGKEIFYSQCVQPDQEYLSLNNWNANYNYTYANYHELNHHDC
# In short: as §1
# [14] = target: ELF4 (Homo sapiens, UniProt Q99607 1-663); conditions: protein: recombinant; tags: N-terminal GST; dsDNA, one strand shown
# Chain of ELF4 (Q99607 whole entry): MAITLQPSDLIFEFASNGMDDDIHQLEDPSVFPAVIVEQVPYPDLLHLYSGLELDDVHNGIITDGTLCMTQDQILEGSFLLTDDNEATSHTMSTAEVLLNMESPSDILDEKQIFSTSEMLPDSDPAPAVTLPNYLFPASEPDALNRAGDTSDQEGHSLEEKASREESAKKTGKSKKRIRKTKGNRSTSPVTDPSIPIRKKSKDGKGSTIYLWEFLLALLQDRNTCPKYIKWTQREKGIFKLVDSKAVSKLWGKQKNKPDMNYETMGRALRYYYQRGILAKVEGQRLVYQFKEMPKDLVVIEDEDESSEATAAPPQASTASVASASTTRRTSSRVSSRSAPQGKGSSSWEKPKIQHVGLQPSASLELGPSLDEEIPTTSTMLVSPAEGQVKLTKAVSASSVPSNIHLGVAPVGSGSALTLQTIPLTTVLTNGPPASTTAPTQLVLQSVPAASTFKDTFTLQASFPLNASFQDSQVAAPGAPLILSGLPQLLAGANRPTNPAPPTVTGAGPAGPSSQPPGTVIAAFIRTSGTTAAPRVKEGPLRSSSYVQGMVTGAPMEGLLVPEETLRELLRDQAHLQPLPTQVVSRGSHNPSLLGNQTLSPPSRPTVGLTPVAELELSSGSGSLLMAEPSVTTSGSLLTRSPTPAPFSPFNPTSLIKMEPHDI
# In short: as §1
# [15] = target: T9, ELK4 (Homo sapiens, UniProt P28324-2 1-405); conditions: protein: recombinant; tags: N-terminal GST; dsDNA, one strand shown
# T9 sequence: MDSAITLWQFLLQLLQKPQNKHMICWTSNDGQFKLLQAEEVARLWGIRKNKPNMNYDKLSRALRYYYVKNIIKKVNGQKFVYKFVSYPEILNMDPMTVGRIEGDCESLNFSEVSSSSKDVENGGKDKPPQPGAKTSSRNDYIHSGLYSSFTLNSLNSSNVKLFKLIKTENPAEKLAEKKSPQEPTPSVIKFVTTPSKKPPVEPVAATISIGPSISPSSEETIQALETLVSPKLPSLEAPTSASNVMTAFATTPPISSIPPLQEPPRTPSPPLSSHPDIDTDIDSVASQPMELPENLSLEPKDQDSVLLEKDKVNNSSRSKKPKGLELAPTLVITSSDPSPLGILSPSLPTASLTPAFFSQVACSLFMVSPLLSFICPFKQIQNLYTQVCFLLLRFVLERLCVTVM
# In short: as §1
# [16] = target: T10, ETV2 (Homo sapiens, UniProt O00321 1-342); conditions: protein: recombinant; tags: N-terminal GST; dsDNA, one strand shown
# T10 sequence: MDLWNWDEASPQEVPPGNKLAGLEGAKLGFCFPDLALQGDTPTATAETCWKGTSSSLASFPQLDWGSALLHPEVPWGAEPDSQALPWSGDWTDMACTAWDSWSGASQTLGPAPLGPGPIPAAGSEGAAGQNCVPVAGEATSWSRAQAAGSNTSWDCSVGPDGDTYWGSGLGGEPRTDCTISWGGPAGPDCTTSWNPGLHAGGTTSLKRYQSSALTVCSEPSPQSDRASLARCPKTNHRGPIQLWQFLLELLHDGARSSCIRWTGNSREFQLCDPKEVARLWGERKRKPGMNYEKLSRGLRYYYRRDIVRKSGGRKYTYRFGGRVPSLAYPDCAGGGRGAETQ
# In short: as §1
# [17] = target: T11, ELF3 (Homo sapiens, UniProt P78545 1-371); conditions: protein: recombinant; tags: N-terminal GST; dsDNA, one strand shown
# T11 sequence: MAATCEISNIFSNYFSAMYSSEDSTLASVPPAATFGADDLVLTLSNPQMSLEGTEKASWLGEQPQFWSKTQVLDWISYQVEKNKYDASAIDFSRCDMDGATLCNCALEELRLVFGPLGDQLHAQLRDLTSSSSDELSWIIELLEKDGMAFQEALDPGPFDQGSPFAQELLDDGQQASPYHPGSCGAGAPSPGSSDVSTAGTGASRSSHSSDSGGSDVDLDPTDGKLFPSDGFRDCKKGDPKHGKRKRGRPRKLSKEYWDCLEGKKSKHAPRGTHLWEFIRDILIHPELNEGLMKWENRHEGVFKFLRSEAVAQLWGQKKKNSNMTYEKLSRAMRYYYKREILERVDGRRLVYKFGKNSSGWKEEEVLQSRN
# In short: as §1
# [18] = target: CRX (Homo sapiens, UniProt O43186 1-299); conditions: protein: recombinant; tags: N-terminal GST; dsDNA, one strand shown
# Chain of CRX (O43186 whole entry): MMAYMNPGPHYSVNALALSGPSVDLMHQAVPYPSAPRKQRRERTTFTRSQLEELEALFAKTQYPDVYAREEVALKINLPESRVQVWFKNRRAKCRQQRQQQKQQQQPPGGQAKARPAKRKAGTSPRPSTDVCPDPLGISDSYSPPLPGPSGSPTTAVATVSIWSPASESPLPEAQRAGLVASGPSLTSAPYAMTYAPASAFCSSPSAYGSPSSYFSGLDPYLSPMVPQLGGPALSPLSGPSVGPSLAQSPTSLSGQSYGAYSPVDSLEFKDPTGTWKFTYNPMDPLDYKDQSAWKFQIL
# In short: as §1
# [19] = target: ETV1 (Homo sapiens, UniProt P50549 1-477); conditions: protein: recombinant; tags: N-terminal GST; dsDNA, one strand shown
# Chain of ETV1 (P50549 whole entry): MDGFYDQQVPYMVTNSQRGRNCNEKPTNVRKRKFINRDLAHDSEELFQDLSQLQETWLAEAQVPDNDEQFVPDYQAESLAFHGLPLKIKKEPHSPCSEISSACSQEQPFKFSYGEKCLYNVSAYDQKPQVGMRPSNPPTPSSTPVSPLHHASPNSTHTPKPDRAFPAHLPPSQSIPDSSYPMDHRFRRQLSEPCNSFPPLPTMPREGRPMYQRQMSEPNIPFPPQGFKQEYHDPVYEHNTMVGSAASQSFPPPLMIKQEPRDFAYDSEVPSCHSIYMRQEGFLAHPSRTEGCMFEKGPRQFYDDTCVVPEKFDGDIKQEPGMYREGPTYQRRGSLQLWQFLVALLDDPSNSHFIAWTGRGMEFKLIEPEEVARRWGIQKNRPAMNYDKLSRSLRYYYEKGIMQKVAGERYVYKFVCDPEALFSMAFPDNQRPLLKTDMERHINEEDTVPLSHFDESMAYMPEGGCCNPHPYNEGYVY
# In short: as §1
sequence,measurement,setting,value
AGCTTA,binding signal,[1],"1.06 fold enrichment (6-mer frequency, TF over GST control)"
same,binding signal,[2],"1.12 fold enrichment (6-mer frequency, TF over GST control)"
same,binding signal,[3],"1.12 fold enrichment (6-mer frequency, TF over GST control)"
same,binding signal,[4],"1.13 fold enrichment (6-mer frequency, TF over GST control)"
same,binding signal,[5],"1.11 fold enrichment (6-mer frequency, TF over GST control)"
same,binding signal,[6],"1.1 fold enrichment (6-mer frequency, TF over GST control)"
same,binding signal,[7],"1.14 fold enrichment (6-mer frequency, TF over GST control)"
same,binding signal,[8],"1.21 fold enrichment (6-mer frequency, TF over GST control)"
same,binding signal,[9],"1.11 fold enrichment (6-mer frequency, TF over GST control)"
same,binding signal,[10],"1.06 fold enrichment (6-mer frequency, TF over GST control)"
same,binding signal,[11],"1.07 fold enrichment (6-mer frequency, TF over GST control)"
same,binding signal,[12],"1.94 fold enrichment (6-mer frequency, TF over GST control)"
same,binding signal,[13],"1.12 fold enrichment (6-mer frequency, TF over GST control)"
same,binding signal,[14],"1.11 fold enrichment (6-mer frequency, TF over GST control)"
same,binding signal,[15],"1.08 fold enrichment (6-mer frequency, TF over GST control)"
same,binding signal,[16],"1.14 fold enrichment (6-mer frequency, TF over GST control)"
same,binding signal,[17],"1.23 fold enrichment (6-mer frequency, TF over GST control)"
same,binding signal,[18],"3.13 fold enrichment (6-mer frequency, TF over GST control)"
same,binding signal,[19],"1.23 fold enrichment (6-mer frequency, TF over GST control)"
